Experimental data: PubChem BioAssay (NCATS)
Inconclusive results are not listed. Entries that show only a call come without a potency. Activity calls are given as the source filed them. Calls come from the whole dose curve; as a rule, active = well fitted curve in the direction sought with a large enough effect; inconclusive = small, poorly fitted or top-dose-only effect, or another doubt; inactive = no such curve, though single readings can be large; an effect the other way counts as inactive or inconclusive. Non-standard residues stand in square brackets, D forms with d. Residues, ends and D or L forms follow the SMILES beside them. *: point of attachment. Nva = CCC[C@H](N)C(=O)O; Cbz = O=C(OCc1ccccc1)*

Key:
[1] = qHTS of pediatric cancer cell lines to identify multiple opportunities for drug repurposing: Primary screen for RD cells (AID 1347104); note: nearly all actives have a fitted effect of over 55% in size
Outline: (§1)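 Phenotypic viability qHTS, 48 h compound exposure, CellTiter-Glo luminescence read-out; multi-concentration dosing so that potency and efficacy derive directly from the primary screen's curves.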

[2] = qHTS of pediatric cancer cell lines to identify multiple opportunities for drug repurposing: Primary screen for MG 63 (6-TG R) cells (AID 1347105); note: nearly all actives have a fitted effect of over 50% in size
Outline: as §1

[3] = qHTS of pediatric cancer cell lines to identify multiple opportunities for drug repurposing: Primary screen for Rh41 cells (AID 1347108); note: nearly all actives have a fitted effect of over 70% in size
Outline: as §1

[4] = qHTS of pediatric cancer cell lines to identify multiple opportunities for drug repurposing: Confirmatory screen for NB1643 cells (AID 1347109); note: nearly all actives have a fitted effect of over 45% in size
Outline: (§2)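 Viability after 48 h compound treatment at 37C, 500-1,000 cells/well, read as ATP luminescence with CellTiter-Glo. Primary screens used 11-point (MIPE, 0.78 nM-46 µM) or 8-point (NPC, 0.59 nM-46 µM) final concentrations; follow-up screens used 11-point dilutions.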

[5] = qHTS of pediatric cancer cell lines to identify multiple opportunities for drug repurposing: Confirmatory screen for A673 cells (AID 1347110); note: nearly all actives have a fitted effect of over 65% in size
Outline: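 Concentration-response curves came straight from titrations: 11 points (0.78 nM to 46 µM) for MIPE and several concentrations (0.59 nM to 46 µM) for NPC in primary, 11 points in follow-up. Readout: ATP luminescence at 48 h.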

[6] = qHTS of pediatric cancer cell lines to identify multiple opportunities for drug repurposing: Confirmatory screen for SK-N-MC cells (AID 1347111);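 note: cells exposed to compound for 48 h before the readout; nearly all actives have a fitted effect of over 70% in size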
Outline: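 SK-N-MC cells at 500-1,000 cells/well in growth media were pre-incubated 5 h, then exposed to compounds at 11-point dilutions for 48 h at 37 degrees C, 5% CO2. Viability was read as CellTiter-Glo luminescence.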

[7] = qHTS of pediatric cancer cell lines to identify multiple opportunities for drug repurposing: Primary screen for control Hh wild type fibroblast cells (AID 1347106); note: nearly all actives have a fitted effect of over 55% in size
Outline: as §2

[8] = qHTS of pediatric cancer cell lines to identify multiple opportunities for drug repurposing: Primary screen for Rh30 cells (AID 1347107); note: nearly all actives have a fitted effect of over 75% in size
Outline: as §2

[9] = qHTS of pediatric cancer cell lines to identify multiple opportunities for drug repurposing: Confirmatory screen for BT-12 cells (AID 1347112); note: nearly all actives have a fitted effect of over 55% in size
Outline: as §2
Potency is the fitted concentration of half-maximal effect.

| Structure (SMILES) | Potency [1] | Potency [2] | Potency [3] | Potency [4] | Potency [5] | Potency [6] | Potency [7] | Potency [8] | Potency [9] |
| --- | --- | --- | --- | --- | --- | --- | --- | --- | --- |
| C=CC(=O)N1CCc2ccc(-n3c(=O)ccc4cnc5ccc(-c6cnn(C)c6)cc5c43)cc21 | 4.69 µM (active) | 2.96 µM (active) | 3.72 µM (active) | 2.93 µM (active) | 14.7 µM (active) | 5.22 µM (active) |  |  |  |
| Cc1ccc(O)c(C(CCN(C(C)C)C(C)C)c2ccccc2)c1 (centres undefined) | inactive | inactive | inactive |  |  |  | inactive | inactive |  |
| C[C@H](CCC(=O)O)[C@H]1CCC2C3C[C@H](O)[C@@H]4C[C@H](O)CC[C@]4(C)C3CC[C@@]21C (some centres undefined) | inactive | inactive | inactive |  |  |  | inactive | inactive |  |
| CC(Oc1ccc(O)cc1)(P(=O)(O)O)P(=O)(O)O | inactive | inactive | inactive |  |  |  | inactive | inactive |  |
| c1cncc(CN2CCC(n3ncc4c(N5CCOCC5)nc(-c5ccc6[nH]ccc6c5)nc43)CC2)c1 | 6.62 µM (active) | 14.8 µM (active) |  |  |  |  |  | 14.8 µM (active) |  |
| O=C1NCCc2[nH]c(-c3ccncc3)cc21 | 6.62 µM (active) |  | 2.35 µM (active) |  | 2.08 µM (active) | 7.37 µM (active) | inactive | inactive | 2.33 µM (active) |
| CCN(CC)Cc1ccc2cc(COC(=O)Nc3ccc(C(=O)NO)cc3)ccc2c1 | 2.35 µM (active) | 4.69 µM (active) | 0.935 µM (active) | inactive | inactive | inactive | 14.8 µM (active) | 4.69 µM (active) | inactive |
| CS(=O)(=O)N1CCc2c(-c3cnc(N)nc3)nc(N3CCOCC3)nc21 | 0.418 µM (active) | 0.118 µM (active) | 0.833 µM (active) | 1.65 µM (active) | 4.14 µM (active) | 2.61 µM (active) |  |  |  |
| CCCCCCCCCCCC(CC1OC(=O)C1CCCCCC)OC(=O)C(CC(C)C)NC=O (centres undefined) | inactive | inactive | inactive |  |  |  | inactive | inactive |  |
| C=C[C@@H]1CN2CCC1C[C@H]2[C@H](O)c1ccnc2ccc(OC)cc12 (some centres undefined) | inactive | inactive | inactive |  |  |  |  | inactive |  |
| CN(C)c1ccc2cc(C(=O)N[C@@H](CCCN=C(N)CCl)C(=O)NCc3ccccc3)ccc2c1 | 13.2 µM (active) |  | 14.8 µM (active) |  |  |  | inactive | 4.69 µM (active) |  |
| COC(=O)[C@@H]1CC2=CC(=O)CC[C@]2(C)[C@@]23O[C@@H]2C[C@@]2(C)[C@H](CC[C@@]24CCC(=O)O4)[C@@H]13 | inactive | inactive | inactive |  |  |  | inactive | inactive |  |
| CC1(C)[C@H](O[C@H]2O[C@H](C(=O)O)[C@@H](O)[C@H](O)[C@H]2O[C@@H]2O[C@H](C(=O)O)[C@@H](O)[C@H](O)[C@H]2O)CC[C@@]2(C)[C@H]1CC[C@]1(C)[C@H]2C(=O)C=C2[C@H]3C[C@@](C)(C(=O)O)CC[C@]3(C)CC[C@]21C | inactive | inactive | inactive |  |  |  |  | inactive |  |
| CCCCCCCN(CC)CCCC(O)c1ccc(NS(C)(=O)=O)cc1 (centres undefined) | inactive | inactive | inactive |  |  |  | inactive | inactive |  |
| CC(C)N(CC[C@H](c1ccccc1)c1cc(CO)ccc1O)C(C)C | inactive | inactive | inactive |  |  |  | inactive | inactive |  |
| CCC[C@@H](C=O)NC(=O)[C@H](CC(C)C)NC(=O)[C@H](CC(C)C)NC(=O)OCc1ccccc1 (Cbz-Leu-Leu-[Nva]-aldehyde) | 0.935 µM (active) | 0.935 µM (active) | 2.35 µM (active) | 1.65 µM (active) | 1.17 µM (active) | 0.414 µM (active) | 5.26 µM (active) | 4.69 µM (active) | 2.93 µM (active) |
| C[C@@H]1[C@H](C)CC[C@]2(C(=O)O)CC[C@]3(C)C(=CC[C@@H]4[C@@]5(C)C[C@@H](O)[C@H](O)[C@@](C)(CO)[C@H]5CC[C@]43C)[C@@H]12 | inactive | inactive | inactive |  |  |  | inactive | inactive |  |
| CNC(=O)Nc1ccc(-c2nc(N3CC4CCC(C3)O4)c3cnn(C4CCC5(CC4)OCCO5)c3n2)cc1 | 0.0526 µM (active) | 0.0118 µM (active) |  |  | 1.04 µM (active) | 0.585 µM (active) |  | 11.8 µM (active) |  |
| CN[C@H]1[C@@H](O)[C@@H]2O[C@@H]3O[C@H](C)CC(=O)[C@]3(O)O[C@@H]2[C@@H](NC)[C@H]1O | 0.59 µM (active) | 9.35 µM (active) | 1.18 µM (active) | inactive | inactive |  | 3.72 µM (active) | 0.296 µM (active) | inactive |
| Cc1cnn(C)c1C(=O)Nc1cc(Nc2ccc3c(C=Cc4ccccn4)n[nH]c3c2)ccc1F | 18.7 µM (active) |  |  |  |  |  | inactive |  |  |
| COC(=O)[C@@H]1[C@H]2C[C@@H]3c4[nH]c5ccccc5c4CCN3C[C@@H]2CC[C@@H]1O | inactive | inactive | inactive | inactive | inactive | inactive | inactive | inactive | inactive |
| CC(=O)N[C@@H]1[C@H](O[C@@H]2c3ccc(c(Cl)c3)Oc3cc4cc(c3O[C@H]3O[C@H](CO)[C@@H](O)[C@H](O)[C@H]3NC(=O)CCCCCCCC(C)C)Oc3ccc(cc3Cl)C[C@H]3NC(=O)[C@H](N)c5ccc(O)c(c5)Oc5cc(O)cc(c5)[C@H](NC3=O)C(=O)N[C@H]4C(=O)N[C@H]3C(=O)N[C@@H]2C(=O)N[C@@H](C(=O)O)c2cc(O)cc(O[C@H]4O[C@H](CO)[C@@H](O)[C@H](O)[C@H]4O)c2-c2cc3ccc2O)O[C@H](CO)[C@@H](O)[C@@H]1O | inactive | inactive | inactive |  |  |  | inactive | inactive |  |
| C[C@@H](Cc1cc2c(c(C(N)=O)c1)N(CCCO)CC2)NCCOc1ccccc1OCC(F)(F)F | inactive | inactive | inactive |  |  |  |  | inactive |  |
| O=c1[nH]c(=O)n([C@H]2C[C@@H](O)[C@@H](CO)O2)cc1F | 16.6 µM (active) | 18.7 µM (active) | 1.48 µM (active) |  |  |  |  |  |  |
| CN1[C@H]2CC(OC(=O)[C@@H](CO)c3ccccc3)C[C@H]1[C@H]1O[C@H]12 (some centres undefined) | inactive | inactive | inactive |  |  |  | inactive | inactive |  |
| Cc1cnc(Nc2ccc(CN3CCOCC3)cc2)nc1Nc1cccc(S(=O)(=O)NC(C)(C)C)c1 | 6.62 µM (active) | 3.72 µM (active) |  | 5.85 µM (active) | 13.1 µM (active) | 5.22 µM (active) | 11.8 µM (active) | 6.62 µM (active) |  |
| COc1ccc2cc([S+]([O-])Cc3ncc(C)c(OC)c3C)nc2c1 | inactive | inactive | inactive |  |  |  | inactive |  |  |
